Results: PubChem BioAssay (NCATS)
Inconclusive results are not listed. Where a call stands in place of a potency, no number is given. Active and inactive are the calls of the source. Unless noted, calls come from the whole dose curve.

Key:
[1] = biological target: Peroxisome proliferator-activated receptor gamma (Homo sapiens) (UniProt P37231); assay: qHTS assay for small molecule agonists of peroxisome proliferator-activated receptor gamma signaling (AID 588536; active = well fitted curve in the direction sought with a large enough effect in the signal ratio, with a control signal flat, not every such curve was filed as active; the % refers to the signal ratio)
Procedure, shortened: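 PPAR-gamma-UAS-bla HEK293 cells in medium with 1% charcoal/dextran-treated FBS were exposed to compounds for 16 h at 37 C. Beta-lactamase activity was read with CCF4 substrate (405 nm excitation, 460/530 nm emission).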

[2] = biological target: Vitamin D3 receptor (Homo sapiens) (UniProt P11473); assay: qHTS assay for small molecule antagonists of vitamin D receptor signaling (AID 588541);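 note: receptor activated by calcitriol during compound treatment; series mostly up to about 77 µM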
Procedure, shortened: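 VDR-UAS-bla HEK293T cells in 2% charcoal-stripped FBS were stimulated with 1-alpha,25-dihydroxyvitamin D3 (3 nM final) plus compound for 16 h at 37 C. The beta-lactamase CCF4 readout was normalized to 50 nM agonist and DMSO, and Hill fits gave IC50.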

[3] = biological target: Vitamin D3 receptor (Homo sapiens) (UniProt P11473); assay: qHTS assay for small molecule agonists of vitamin D receptor signaling (AID 588543)
Procedure, shortened: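 qHTS in agonist mode: compound titrations stimulate a VDR-driven β-lactamase reporter in HEK293T cells over 16 h at 37 °C. Response normalized to 50 nM 1α,25-dihydroxyvitamin D3 = 100%, DMSO = 0%; Hill fitting gives EC50 and maximal response.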

[4] = biological target: Androgen receptor (Homo sapiens) (UniProt P10275); assay: qHTS assay for small molecule antagonists of androgen receptor signaling (AID 588516; active = well fitted curve in the direction sought with a large enough effect in the signal ratio, with a control signal flat, not every such curve was filed as active; the % refers to the signal ratio; note: potency is the fitted concentration of half-maximal effect); details: AR-UAS-bla HEK293, beta-lactamase ratio, antagonist mode, 16 h
Procedure, shortened: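 Antagonist-mode qHTS: inhibition of R1881 (10 nM)-driven beta-lactamase expression in GripTite HEK 293 cells is measured after 16 h; values are Hill-derived IC50s normalized between R1881 and DMSO wells.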

[5] = biological target: Bile acid receptor (Homo sapiens) (UniProt Q96RI1); assay: qHTS assay for small molecule antagonists of farnesoid X receptor signaling (AID 588526); note: potency is the fitted concentration of half-maximal effect
Procedure, shortened: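 Antagonist mode: titrated compounds tested against chenodeoxycholic acid stimulation (normalized to 50 uM CDCA and DMSO) in GeneBLAzer HEK293T cells for 16 h. Beta-lactamase read by CCF4 fluorescence; IC50 from Hill fits.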

[6] = biological target: Glucocorticoid receptor (Homo sapiens) (UniProt P04150); assay: qHTS assay for small molecule agonists of glucocorticoid receptor signaling (AID 588532; active = well fitted curve in the direction sought with a large enough effect in the signal ratio, with a control signal flat; the % refers to the signal ratio); details: HeLa MMTV-bla, beta-lactamase ratio, agonist, 18 h; stronger effect = higher value; percent of dexamethasone control, DMSO zero
From the text: (§1) NIH Chemical Genomics Center [NCGC] U.S. Environmental Protection Agency [EPA] National Institutes of Environmental Health Sciences [NIEHS] National Toxicology Program [NTP] NCGC Assay Overview The Glucocorticoid receptor (GR), a nuclear receptor subfamily member and its natural ligands includes […] etc. The GR is a validated drug target for inflammation. GR ligands such as dexamethasone are clinically available as anti-inflammatory drugs. Glucocorticoids implicate role in carbohydrate, protein and lipid metabolisms and programmed cell death. They are also a component of many chemotherapy regimens for the treatment of leukemias, lymphomas, and myelomas because of their role in the induction of apoptosis.
NCGC Assay Protocol Summary Using a beta-lactamase reporter-gene under control of glucocorticoid response element (GRE), a cell-based assay [CellSensor MMTV-bla HeLa cell line assay developed by Invitrogen] was used to measure GR ligands signaling. CellSensor MMTV-bla HeLa cells were used with assay medium containing 1% charcoal/dextran treated FBS, 0.1 mM NEAA, 1 mM sodium pyruvate and 25mM HEPES. The assay was performed in clear bottom black Greiner 1536-well plates. Dexamethasone and Mifepristine were used in the screen as agonist and antagonist positive controls respectively. Library compounds were measured for their ability to stimulate the reporter gene activity. Compounds were screened in a titration series in 1536-well format. The fluorescence intensity (405 nm excitation, 460/530 nm emission) was measured using an EnVision plate reader. Data was normalized relative to Dexamethasone control (0.1 uM, 100%), and DMSO only wells (basal, 0%). Concentration-response titration points for each compound were fitted to the Hill equation yielding concentrations of half-maximal stimulation (EC50) and maximal response (efficacy) values. qHTS protocol for GR beta-lactamase assay in agonist mode [Step] [Parameter] [Value] [Description] 1. Reagent; 6 uL; 1500 cells/well 2. Incubation; 37 C for 3-5 hrs 3. […] Detection; Fluorescence; Envision plate reader

[7] = biological target: Glucocorticoid receptor (Homo sapiens) (UniProt P04150); assay: qHTS assay for small molecule antagonists of glucocorticoid receptor signaling (AID 588533; active = well fitted inhibition curve with a large enough effect in the signal ratio, with a control signal flat, not every such curve was filed as active; the % refers to the signal ratio; note: potency is the fitted concentration of half-maximal effect)
From the text: as §1, with “implicate a” for “implicate”
NCGC Assay Protocol Summary Using a beta-lactamase reporter-gene under control of glucocorticoid response element (GRE), a cell-based assay [CellSensor MMTV-bla HeLa cell line assay developed by Invitrogen] was used to measure GR ligands signaling. CellSensor MMTV-bla HeLa cells were used with assay medium containing 1% charcoal/dextran treated FBS, 0.1 mM NEAA, 1 mM sodium pyruvate and 25mM HEPES. The assay was performed in clear bottom black Greiner 1536-well plates. Library compounds were measured for their ability to inhibit the reporter gene activity. Compounds were screened in a titration series in 1536-well format. […] Data was normalized relative to Dexamethasone control (2 nM, 100%), and DMSO only wells (basal, 0%). Concentration-response titration points for each compound were fitted to the Hill equation yielding concentrations of half-maximal inhibition (IC50) and maximal response (efficacy) values. qHTS protocol for GR beta-lactamase assay in antagonist mode [Step] [Parameter] [Value] [Description] 1. Reagent; 5 uL; 1500 cells/well 2. Incubation; 37 C for 3-5 hrs 3. Compounds; 23 nL; 0.59 nM to 92 uM 4. […] Agonist (Stimulator); 1uL; Dexamethasone at 2 nM (final) concentration 6. Incubation; 37 C for 18 hrs 7. Detection reagent; 1 uL of CCF4-dye 8. Incubation; RT for 2 hrs 9. Detection; Fluorescence; Envision plate reader

[8] = qHTS assay for small molecule antagonists of peroxisome proliferator-activated receptor delta signaling (AID 588535; active = well fitted inhibition curve with a large enough effect in the signal ratio, with a control signal flat, not every such curve was filed as active; the % refers to the signal ratio;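 for max response: cells co-treated with a PPAR-delta agonist as stimulator during compound exposure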); details: HEK293T PPARd-UAS-bla, beta-lactamase FRET ratio, 18 h; 460 nm channel
Procedure, shortened: (§2)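 Cells were seeded at 4000 per well in assay medium containing 2% charcoal/dextran FBS and held 5 hrs at 37 C. Compounds were then added for 18 hrs. CCF4 substrate was applied for 2 hrs at room temperature before fluorescence reading.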

[9] = biological target: Peroxisome proliferator-activated receptor delta (Homo sapiens) (UniProt Q03181); assay: as above
Procedure, shortened: as §2

[10] = biological target: Peroxisome proliferator-activated receptor gamma (Homo sapiens) (UniProt P37231); assay: qHTS assay for small molecule antagonists of peroxisome proliferator-activated receptor gamma signaling (AID 588537; active = well fitted inhibition curve with a large enough effect in the signal ratio, with a control signal flat, not every such curve was filed as active; the % refers to the signal ratio;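 note: reporter cells co-stimulated with 50 nM rosiglitazone agonist during compound treatment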)
Procedure, shortened: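 Step one: plate 3000 HEK293 UAS-bla cells per well in medium with 1% stripped serum and hold 6-6.5 h at 37 C. Step two: add compound and 50 nM agonist for 16 h. Step three: CCF4 loading, fluorescence read.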

Sequence of Peroxisome proliferator-activated receptor gamma (Homo sapiens) (P37231 whole entry, looked up): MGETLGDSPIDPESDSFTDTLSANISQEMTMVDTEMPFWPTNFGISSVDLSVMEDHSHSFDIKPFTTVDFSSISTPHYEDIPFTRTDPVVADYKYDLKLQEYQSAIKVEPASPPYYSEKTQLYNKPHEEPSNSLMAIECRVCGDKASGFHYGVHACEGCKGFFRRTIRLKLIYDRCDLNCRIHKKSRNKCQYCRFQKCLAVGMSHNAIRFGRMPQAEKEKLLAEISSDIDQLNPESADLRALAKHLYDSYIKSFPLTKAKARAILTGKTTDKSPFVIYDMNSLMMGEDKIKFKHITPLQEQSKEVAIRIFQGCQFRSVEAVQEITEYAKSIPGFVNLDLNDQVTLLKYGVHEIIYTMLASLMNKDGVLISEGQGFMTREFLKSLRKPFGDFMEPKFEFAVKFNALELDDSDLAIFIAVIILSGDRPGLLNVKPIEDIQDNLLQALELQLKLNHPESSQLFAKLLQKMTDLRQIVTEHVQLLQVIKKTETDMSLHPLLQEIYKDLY
Sequence of Bile acid receptor (Homo sapiens) (Q96RI1 whole entry, looked up): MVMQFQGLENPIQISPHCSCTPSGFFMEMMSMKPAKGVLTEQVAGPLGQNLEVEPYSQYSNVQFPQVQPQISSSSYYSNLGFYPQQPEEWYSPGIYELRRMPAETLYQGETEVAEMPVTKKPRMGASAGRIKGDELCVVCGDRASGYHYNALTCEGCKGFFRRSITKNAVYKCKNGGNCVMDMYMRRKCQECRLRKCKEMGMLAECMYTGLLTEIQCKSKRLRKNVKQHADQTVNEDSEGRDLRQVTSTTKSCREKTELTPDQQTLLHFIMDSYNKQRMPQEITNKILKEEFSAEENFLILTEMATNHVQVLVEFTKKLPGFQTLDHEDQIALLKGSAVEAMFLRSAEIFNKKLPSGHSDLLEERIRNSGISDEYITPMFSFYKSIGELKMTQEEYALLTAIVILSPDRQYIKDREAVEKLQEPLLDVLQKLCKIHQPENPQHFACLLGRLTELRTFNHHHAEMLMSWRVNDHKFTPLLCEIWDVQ
Sequence of Glucocorticoid receptor (Homo sapiens) (P04150 whole entry, looked up): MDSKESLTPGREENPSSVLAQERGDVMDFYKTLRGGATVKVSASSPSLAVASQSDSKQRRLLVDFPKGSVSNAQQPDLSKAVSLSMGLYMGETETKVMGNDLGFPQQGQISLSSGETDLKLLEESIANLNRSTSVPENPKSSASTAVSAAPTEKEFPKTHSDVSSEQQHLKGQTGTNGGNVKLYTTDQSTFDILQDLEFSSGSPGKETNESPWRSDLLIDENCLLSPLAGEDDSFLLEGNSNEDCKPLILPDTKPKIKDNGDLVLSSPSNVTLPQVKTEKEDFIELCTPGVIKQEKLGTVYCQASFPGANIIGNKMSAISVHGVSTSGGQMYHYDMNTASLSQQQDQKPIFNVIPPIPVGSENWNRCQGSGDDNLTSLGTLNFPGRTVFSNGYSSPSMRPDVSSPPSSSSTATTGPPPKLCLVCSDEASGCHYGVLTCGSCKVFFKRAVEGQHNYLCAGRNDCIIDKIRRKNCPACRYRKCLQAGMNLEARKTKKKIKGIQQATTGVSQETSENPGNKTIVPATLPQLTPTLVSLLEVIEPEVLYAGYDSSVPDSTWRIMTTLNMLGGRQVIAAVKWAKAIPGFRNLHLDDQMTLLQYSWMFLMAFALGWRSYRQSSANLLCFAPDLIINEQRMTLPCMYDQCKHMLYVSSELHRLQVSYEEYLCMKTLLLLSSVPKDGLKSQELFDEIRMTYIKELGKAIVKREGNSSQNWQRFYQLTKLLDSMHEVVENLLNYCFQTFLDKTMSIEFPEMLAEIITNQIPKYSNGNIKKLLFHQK
Sequence of Vitamin D3 receptor (Homo sapiens) (P11473 whole entry, looked up): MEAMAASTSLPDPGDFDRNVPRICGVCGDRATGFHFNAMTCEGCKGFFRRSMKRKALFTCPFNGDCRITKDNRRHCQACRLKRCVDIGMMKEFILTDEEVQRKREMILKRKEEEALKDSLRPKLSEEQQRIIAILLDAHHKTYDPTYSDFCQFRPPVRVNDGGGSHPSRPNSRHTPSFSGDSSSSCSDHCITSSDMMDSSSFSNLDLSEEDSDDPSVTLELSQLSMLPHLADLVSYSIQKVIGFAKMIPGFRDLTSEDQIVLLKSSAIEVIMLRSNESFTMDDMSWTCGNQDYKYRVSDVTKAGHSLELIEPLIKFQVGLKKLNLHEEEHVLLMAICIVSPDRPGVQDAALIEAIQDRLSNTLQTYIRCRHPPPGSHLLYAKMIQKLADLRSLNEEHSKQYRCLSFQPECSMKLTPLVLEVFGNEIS
Sequence of Peroxisome proliferator-activated receptor delta (Homo sapiens) (Q03181 whole entry, looked up): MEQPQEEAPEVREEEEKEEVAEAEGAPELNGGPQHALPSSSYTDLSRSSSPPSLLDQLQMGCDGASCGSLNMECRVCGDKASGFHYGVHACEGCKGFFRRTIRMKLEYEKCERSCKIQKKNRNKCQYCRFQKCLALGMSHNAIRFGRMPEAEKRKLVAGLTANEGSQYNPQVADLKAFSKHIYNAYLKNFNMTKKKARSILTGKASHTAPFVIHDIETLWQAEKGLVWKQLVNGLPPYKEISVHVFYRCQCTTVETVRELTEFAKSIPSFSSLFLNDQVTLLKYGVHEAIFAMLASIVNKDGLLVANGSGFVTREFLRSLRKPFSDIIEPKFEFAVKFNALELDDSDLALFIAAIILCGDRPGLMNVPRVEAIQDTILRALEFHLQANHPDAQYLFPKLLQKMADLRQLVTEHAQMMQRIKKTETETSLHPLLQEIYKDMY
Sequence of Androgen receptor (Homo sapiens) (P10275 whole entry, looked up): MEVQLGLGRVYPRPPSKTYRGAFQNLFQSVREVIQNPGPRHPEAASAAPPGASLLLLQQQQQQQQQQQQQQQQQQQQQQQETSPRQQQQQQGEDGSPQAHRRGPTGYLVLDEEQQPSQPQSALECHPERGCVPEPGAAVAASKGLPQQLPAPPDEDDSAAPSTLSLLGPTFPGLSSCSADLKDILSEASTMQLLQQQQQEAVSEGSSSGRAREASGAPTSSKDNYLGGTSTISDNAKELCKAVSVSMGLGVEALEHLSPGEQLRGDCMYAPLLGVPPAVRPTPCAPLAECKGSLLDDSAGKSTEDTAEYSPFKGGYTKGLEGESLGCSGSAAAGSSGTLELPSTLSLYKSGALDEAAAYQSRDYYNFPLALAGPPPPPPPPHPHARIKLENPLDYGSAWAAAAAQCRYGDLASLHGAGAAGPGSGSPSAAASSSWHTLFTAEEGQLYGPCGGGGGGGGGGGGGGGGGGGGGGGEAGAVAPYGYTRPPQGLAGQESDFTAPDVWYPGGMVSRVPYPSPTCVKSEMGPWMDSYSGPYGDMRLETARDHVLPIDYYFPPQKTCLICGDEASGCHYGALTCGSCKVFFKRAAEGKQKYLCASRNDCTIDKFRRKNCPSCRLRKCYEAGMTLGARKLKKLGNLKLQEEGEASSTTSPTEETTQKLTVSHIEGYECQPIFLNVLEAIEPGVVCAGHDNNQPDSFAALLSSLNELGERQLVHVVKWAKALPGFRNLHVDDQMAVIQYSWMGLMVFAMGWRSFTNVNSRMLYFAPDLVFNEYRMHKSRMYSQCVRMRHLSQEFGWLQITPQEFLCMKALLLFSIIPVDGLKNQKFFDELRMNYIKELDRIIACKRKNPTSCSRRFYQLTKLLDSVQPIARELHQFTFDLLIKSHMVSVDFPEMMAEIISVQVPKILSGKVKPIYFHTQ

Structure (SMILES)	outcome [1]	outcome [2]	outcome [3]	Potency [4]	Potency [5]	activation [6]	Potency [7]	max response [8] [%]	outcome [9]	outcome [10]
OC[C@@H](O)[C@@H](O)[C@H](O)[C@@H](O)CO	inactive	inactive	inactive	–	–	–	–	–	–	–
CC(C=CC1=C(C)CCCC1(C)C)=CC=CC(C)=CC(=O)Nc1ccc(O)cc1	–	–	inactive	35.5 µM (active)	39.8 µM (active)	5.23% (inactive)	–	–	–	–
Cc1cc(O)c2c(c1)C(=O)c1cccc(O)c1C2=O	inactive	inactive	inactive	–	inactive	–	inactive	-38.7	inactive	inactive
O=C1c2cccc(O)c2C(=O)c2c(O)cc(CO)cc21	–	inactive	inactive	–	inactive	-14.5% (inactive)	inactive	–	–	inactive
C[C@]12CC[C@@H]3c4ccc(O)cc4CC[C@H]3[C@H]1CC[C@H]2O	inactive	inactive	inactive	–	–	-15.8% (inactive)	15.8 µM (active)	-15.7	inactive	–
